Data as given in PubChem BioAssay (NCATS).
Records with an inconclusive call do not appear. Unless noted, calls come from the whole dose curve; as a rule, active = well fitted curve in either direction with a large enough effect (not every such curve was filed as active); inconclusive = small, poorly fitted or top-dose-only effect, or another doubt; inactive = flat fitted curve, though single readings scatter.

What was measured:
[1] = AP1 Signaling Pathway (AID 357); settings: ME-180 AP-1-bla reporter, EGF-induced, beta-lactamase ratio, 5 h; at 17.2 µM (top of the series) unless noted;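 note: ME-180 reporter cells stimulated with EGF at its EC50 level; % is set by controls: 0 for no effect and ±100 for the full control effect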
Procedure, shortened: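 Modulation of EGF-driven AP-1 transcription was assessed with a beta-lactamase reporter in ME-180 cells. Compound and EC50 EGF were co-incubated 5 hours at 37 °C before 2.5-hour CCF4 loading at room temperature and dual-emission reading.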

[2] = NFAT Signaling Pathway (AID 444); settings: Jurkat NFAT-bla M1, carbachol, beta-lactamase ratio, 5 h; at 17.2 µM (top of the series) unless noted;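 note: carbachol stimulus at about its EC50 of 1 µM final; % is set by controls: 0 for no effect and ±100 for the full control effect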
Procedure, shortened: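 Jurkat cells carrying an NFAT-driven β-lactamase reporter and co-transfected muscarinic M1 receptor were treated with compound plus carbachol (1 uM final, an EC50 level) for 5 h at 37 °C. CCF4 loading followed for 1 h at RT; 460/530 nm ratio gave %activity.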

[3] = Stat Signaling Pathway (AID 446); settings: ME-180 (cervical carcinoma) SIE beta-lactamase reporter, IL-6 stimulated, 5 h; at 17.2 µM (top of the series) unless noted;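 note: ME-180 cervical cancer cells given 40 pM IL-6 alongside compound; SIE-controlled beta-lactamase reporter measured as 460/530 nm FRET emission ratio; % is set by controls: 0 for no effect and ±100 for the full control effect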
Procedure, shortened: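 Emission at 460 and 530 nm (excitation 405 nm) reports SIE-controlled beta-lactamase in ME-180 cells. Cells received compound with 40 pM IL-6 for 5 hrs at 37 C; data scaled between 300 pM IL-6 and 125 nM JAK-inhibitor controls.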

[4] = target: Glucocorticoid receptor (Homo sapiens) (UniProt P04150); experiment: GR-GFP Redistribution (AID 450;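 active = compounds whose dose series gives a full or clear partial fitted curve of increased nuclear translocation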; note: potency is the fitted concentration of half-maximal effect); settings: U2OS GR-GFP nuclear translocation, laser cytometry, 2 h; series mostly up to 20.6 µM
Chain of Glucocorticoid receptor (Homo sapiens) (P04150 whole entry, looked up): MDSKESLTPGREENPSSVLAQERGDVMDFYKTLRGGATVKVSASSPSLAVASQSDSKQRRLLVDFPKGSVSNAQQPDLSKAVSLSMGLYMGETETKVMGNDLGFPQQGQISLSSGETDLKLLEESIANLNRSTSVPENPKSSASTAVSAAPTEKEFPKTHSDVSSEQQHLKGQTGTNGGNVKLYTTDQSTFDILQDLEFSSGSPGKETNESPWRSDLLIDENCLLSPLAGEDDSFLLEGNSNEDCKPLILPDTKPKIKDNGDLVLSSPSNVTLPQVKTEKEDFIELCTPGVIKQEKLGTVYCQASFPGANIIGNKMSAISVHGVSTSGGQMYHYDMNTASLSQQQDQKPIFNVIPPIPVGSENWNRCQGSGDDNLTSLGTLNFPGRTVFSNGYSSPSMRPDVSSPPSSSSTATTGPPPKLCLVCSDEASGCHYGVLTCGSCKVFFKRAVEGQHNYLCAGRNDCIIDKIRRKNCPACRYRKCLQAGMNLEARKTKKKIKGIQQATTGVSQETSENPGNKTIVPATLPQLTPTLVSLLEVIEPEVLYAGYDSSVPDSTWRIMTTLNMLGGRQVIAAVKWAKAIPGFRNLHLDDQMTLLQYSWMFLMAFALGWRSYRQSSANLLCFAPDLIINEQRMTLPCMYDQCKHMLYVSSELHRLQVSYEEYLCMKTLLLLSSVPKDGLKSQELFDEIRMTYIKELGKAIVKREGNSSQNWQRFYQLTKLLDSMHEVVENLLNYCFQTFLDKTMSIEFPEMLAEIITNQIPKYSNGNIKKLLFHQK

COc1ccc2c(=O)c(-c3nc(C)cs3)coc2c1
inactive: activity change, negative = inhibition [1] 13.2% | activity change, negative = inhibition [2] 15.3% | activity, negative = inhibition [3] 12.4% | Potency [4] > 20.6 µM

Oc1ccccc1-c1nc(NCCN2CCOCC2)c2ccccc2n1
inactive: activity change, negative = inhibition [1] -13.2% | activity change, negative = inhibition [2] 25.8% | activity, negative = inhibition [3] -12.5% | Potency [4] > 20.6 µM

COc1ccccc1C(=O)NCC(=O)n1nc(C)cc1C
inactive: activity change, negative = inhibition [1] -3.59% | activity change, negative = inhibition [2] -5.21% | activity, negative = inhibition [3] 10.4% | Potency [4] > 20.6 µM

COc1ccc(C2=Nn3c(nnc3-c3cccnc3)SC2)cc1OC
inactive: activity change, negative = inhibition [1] -11.2% | activity change, negative = inhibition [2] -23% | activity, negative = inhibition [3] -17.6% | Potency [4] > 20.6 µM

O=C1CC(c2ccco2)CC(O)=C1C=Nc1cc(Cl)ccc1O (stereo unspecified)
inactive: activity change, negative = inhibition [1] -23.8% | activity change, negative = inhibition [2] -1.32% | activity, negative = inhibition [3] -10.9% | Potency [4] > 20.6 µM

CCC1CC2(C)NC(=O)c3c(sc4c3CC(C)(C)OC4)N2C1=O (stereo unspecified)
inactive: activity change, negative = inhibition [1] -7.1% | activity change, negative = inhibition [2] -20.5% | activity, negative = inhibition [3] -10.3% | Potency [4] > 20.6 µM

COc1cccc(/C(O)=C2\C(=O)C(=O)N(c3ccccn3)C2c2ccccc2OC)c1 (stereo unspecified)
inactive: activity change, negative = inhibition [1] -8.01% | activity change, negative = inhibition [2] 11.4% | activity, negative = inhibition [3] 1.49% | Potency [4] > 20.6 µM

COc1ccc(OC)c(C2/C(=C(/O)c3ccccc3)C(=O)C(=O)N2Cc2ccco2)c1 (stereo unspecified)
inactive: activity change, negative = inhibition [1] -4.43% | activity change, negative = inhibition [2] 6% | activity, negative = inhibition [3] -9.05% | Potency [4] > 20.6 µM

Cc1ccc(C2CC(c3cccs3)n3nc(N)nc3N2)cc1 (stereo unspecified)
inactive: activity change, negative = inhibition [1] 2.57% | activity change, negative = inhibition [2] 6.31% | activity, negative = inhibition [3] 3.76% | Potency [4] > 20.6 µM

Cn1c(NCCN2CCCCC2)cc(=O)n(C)c1=O
inactive: activity change, negative = inhibition [1] 6.19% | activity change, negative = inhibition [2] -24.7% | activity, negative = inhibition [3] 9.99% | Potency [4] > 20.6 µM

Cc1ccc(-c2nnc(-c3cccc(Br)c3)o2)cc1
inactive: activity change, negative = inhibition [1] 14.2% | activity change, negative = inhibition [2] -11.6% | activity, negative = inhibition [3] 12.4% | Potency [4] > 20.6 µM

COc1cccc(/C=C2/CN(C)CC3=C2OC(N)=C(C#N)C3c2cccc(OC)c2)c1 (stereo unspecified)
inactive: activity change, negative = inhibition [1] -20.4% | activity change, negative = inhibition [2] -0.393% | activity, negative = inhibition [3] -1.9% | Potency [4] > 20.6 µM

CN(C)CCCn1c(NC(=O)C2CCCCC2)nc2ccccc21
inactive: activity change, negative = inhibition [1] 1.38% | activity change, negative = inhibition [2] -10.7% | activity, negative = inhibition [3] 6.97% | Potency [4] > 20.6 µM

CC1(C)Cc2c(c(N3CCOCC3)nc3snc(Br)c23)CO1
inactive: activity change, negative = inhibition [1] -5.9% | activity change, negative = inhibition [2] -26.2% | activity, negative = inhibition [3] 13.2% | Potency [4] > 20.6 µM

CCOC(=O)C(C#N)C(Cc1ccccc1)c1ccco1 (stereo unspecified)
inactive: activity change, negative = inhibition [1] -10.1% | activity change, negative = inhibition [2] -8.09% | activity, negative = inhibition [3] -9.08% | Potency [4] > 20.6 µM

CCOc1nc(SC(C(C)=O)C(=O)Nc2ccccc2)nc(N(C)C)n1 (stereo unspecified)
inactive: activity change, negative = inhibition [1] -3.25% | activity change, negative = inhibition [2] 19.9% | activity, negative = inhibition [3] 72.5% | Potency [4] > 20.6 µM

CC(=O)Nc1cc2c(cc1Br)OCCO2
inactive: activity change, negative = inhibition [1] 0.764% | activity change, negative = inhibition [2] -0.709% | activity, negative = inhibition [3] -0.829% | Potency [4] > 20.6 µM

Cc1nc(Nc2ncc3c(n2)CC(C)(C)CC3=O)nc2ccccc12
inactive: activity change, negative = inhibition [1] -5.98% | activity change, negative = inhibition [2] 10.6% | activity, negative = inhibition [3] -25% | Potency [4] > 20.6 µM

c1coc(-c2nnc3sc(-c4cccs4)nn23)c1
inactive: activity change, negative = inhibition [1] -11.6% | activity change, negative = inhibition [2] -8.1% | activity, negative = inhibition [3] -3.51% | Potency [4] > 20.6 µM
